Laboratory results taken from PubChem BioAssay (NCI).
About 83,000 compounds went through this panel and 20% of them were active in at least one assay; those are over-represented in the sample as a whole.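 Cell lines were cultured in 96-well plates, exposed to a single compound concentration, and assessed for percent growth 48 hours later.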 Unmarked numbers belong to inactive results. Active and inactive are the calls of the source. How the source made its calls: active means growth percent below 10; inactive means the rest.

Experiments:
Test in all cases: NCI-60 one-dose screen, 48 h (100 = growth as untreated, 0 = no growth, -100 = all killed)
Settings in all cases: 10 µM unless noted
HCT-15 colon = test system: HCT-15 colon
HT29 colon = test system: HT29 colon
SNB-75 CNS = test system: SNB-75 CNS
SNB-19 CNS = test system: SNB-19 CNS
U251 CNS = test system: U251 CNS
PC-3 prostate = test system: PC-3 prostate
SK-MEL-5 melanoma = test system: SK-MEL-5 melanoma
UACC-62 melanoma = test system: UACC-62 melanoma
LOX IMVI melanoma = test system: LOX IMVI melanoma
SK-MEL-28 melanoma = test system: SK-MEL-28 melanoma
SK-MEL-2 melanoma = test system: SK-MEL-2 melanoma
EKVX NSCLC = test system: EKVX NSCLC
SN12C renal = test system: SN12C renal
UO-31 renal = test system: UO-31 renal
TK-10 renal = test system: TK-10 renal
ACHN renal = test system: ACHN renal
CAKI-1 renal = test system: CAKI-1 renal
A498 renal = test system: A498 renal
CCRF-CEM leukemia = test system: CCRF-CEM leukemia
MOLT-4 leukemia = test system: MOLT-4 leukemia

| Compound | growth (HCT-15 colon) | growth (HT29 colon) | growth (SNB-75 CNS) | growth (SNB-19 CNS) | growth (U251 CNS) | growth (PC-3 prostate) | growth (SK-MEL-5 melanoma) | growth (UACC-62 melanoma) | growth (LOX IMVI melanoma) | growth (SK-MEL-28 melanoma) | growth (SK-MEL-2 melanoma) | growth (EKVX NSCLC) | growth (SN12C renal) | growth (UO-31 renal) | growth (TK-10 renal) | growth (ACHN renal) | growth (CAKI-1 renal) | growth (A498 renal) | growth (CCRF-CEM leukemia) | growth (MOLT-4 leukemia) |
| --- | --- | --- | --- | --- | --- | --- | --- | --- | --- | --- | --- | --- | --- | --- | --- | --- | --- | --- | --- | --- |
| COc1cc(OC)c(/C=C/C(=O)c2ccc(Nc3ncnc4ccccc34)cc2)c(OC)c1 | 9.75% (active) | -62.4% (active) | -38.9% (active) | 12.9% | -9.02% (active) | 12% | -42.4% (active) | -50% (active) | 3.48% (active) | -26.4% (active) | 7.01% (active) | 2.86% (active) | 25.3% | -15.8% (active) | -17.9% (active) | 22.8% | 17.8% | -26.4% (active) | 1.37% (active) | 12.7% |
| CN1CCN(CCCNc2nccc(-c3c(-c4ccc(F)c(O)c4)nc4sccn34)n2)S1(=O)=O | 108% | 57.7% | 122% | 114% | 106% | 86.9% | 72.6% | 11.5% | 50.7% | 12.8% | -1.07% (active) | 106% | 85.1% | 110% | 133% | 82.4% | 95.5% | 134% | 76% | 82.5% |
| COc1ccc(C(=O)/C=C/c2c(OC)cc(OC)cc2OC)c(OC)c1 | 5.27% (active) | 1.7% (active) | 8.7% (active) | 33.6% | 15.5% | 6.39% (active) | -5.47% (active) | 11.9% | 27.3% | 56.8% | -9.11% (active) | 59.1% | 28.8% | 31.8% | 44.3% | 26.9% | -1.02% (active) | 13.8% | 9.01% (active) | 33.6% |
| CSc1nnc2c(=O)n(C)c(=O)n(C)c2n1 | 100% | 111% | 100% | 97.5% | 97.2% | 83.2% | 106% | 95.8% | 83.5% | 95.5% | -28.8% (active) | 111% | 96.1% | 88.9% | 99.9% | 98% | 110% | 88.7% | 88.3% | 106% |
| CCn1cc(C2NC(=O)c3ccccc3N2)c2cccc(C)c21 (stereo not given) | 18.6% | -22.9% (active) | -26.9% (active) | 32.9% | 3.94% (active) | 22% | 16.8% | 27.6% | 29.2% | 56.5% | 2.54% (active) | 29.4% | 23.9% | 38.7% | 33.6% | 26.8% | 32.6% | -17.4% (active) | -3.39% (active) | 10.9% |
| COc1ccc(-c2nn(Cc3ccccc3)c3c2-c2oncc2CC3)cc1OC | 93.4% | 108% | 105% | 104% | 93.1% | 86.6% | 102% | 86.8% | 86.2% | 105% | 125% | 67% | 85.8% | 75% | 84.1% | 90.9% | 81.8% | 57.4% | 98.3% | 67.2% |
| Cn1c(COC(=O)NCCN2CCOCC2)nc2c(N3CCOCC3)nc(-c3ccccc3)nc21 | -39.4% (active) | -58.1% (active) | -3.92% (active) | 48.7% | -52.5% (active) | -71.2% (active) | -93.6% (active) | -93.6% (active) | -87.2% (active) | -97.6% (active) | -59.8% (active) | -62.6% (active) | -81.2% (active) | -100% (active) | -78.8% (active) | -100% (active) | -94.8% (active) | 30.7% | -10.9% (active) | -16.2% (active) |
| Cc1c2c(cc[n+]1Cc1ccc(F)cc1)c1ccc(OCc3cccc(F)c3)cc1n2Cc1cccc(F)c1 | 54.3% | -74.9% (active) | -88.7% (active) | -90.3% (active) | -89.4% (active) | -44.4% (active) | -99.4% (active) | -98% (active) | -82.7% (active) | -91% (active) | -81.3% (active) | -23.5% (active) | -90.5% (active) | 53.9% | -27.8% (active) | 32.2% | 60.2% | -1.04% (active) | -54.2% (active) | -62.4% (active) |
| COc1ccncc1C#Cc1cncc(C(=O)Nc2ccc(CN3CCN(C)CC3)c(C(F)(F)F)c2)c1 | 16.9% | 15.2% | 65.7% | 70.1% | 62% | 42.4% | 34.2% | 26.4% | -6.87% (active) | 18.2% | -0.485% (active) | 38.4% | 17.7% | 11.7% | 50.6% | 13.2% | 15.4% | 28.9% | 12.3% | 22.5% |
| c1ccc(C2CC(c3cccc(Nc4ccncc4)c3)=NN2c2ccccc2)cc1 (stereo not given) | -15.7% (active) | 1.62% (active) | 77.3% | 89.1% | 25.6% | 54.5% | 75.3% | 96.8% | 43.7% | -56.2% (active) | 103% | 91.4% | 77.9% | 70.3% | 98.9% | 90.1% | 61.8% | 83.2% | 56.9% | 18% |
| O=C(Nc1ccc2ncnc(Nc3ccc(Oc4cccc(F)c4)c(Cl)c3)c2c1)c1ccc(CN2CCOCC2)cc1 | 11.2% | 20.9% | 55.8% | 50.8% | 36.5% | 14.6% | 4.82% (active) | 53.5% | 8.89% (active) | 52.2% | 59.1% | 30.4% | 39% | 20.3% | 53.6% | 17.5% | 24.4% | 53.9% | 2.89% (active) | -3.45% (active) |
| C/C(=C(/c1ccccc1)c1ccc(OCC(O)CN2CCOCC2)cc1)c1ccccc1 (stereo not given) | 53.8% | 13.1% | 91.4% | 102% | 81.1% | 71.8% | 87.1% | 97% | 87.9% | 90% | 98.9% | 96.6% | 88.3% | 73.7% | 94.3% | 98.8% | 80.1% | 91.6% | 80.4% | 61.5% |
| COc1ccc(Cn2nc3c(c2-c2cc(OC)c(OC)c(OC)c2)-c2oncc2CC3)cc1 | 73.2% | 90.4% | 62.6% | 91.4% | 94.4% | 80.6% | 70.9% | 86.1% | 80.9% | 91.1% | 103% | 85.6% | 93.5% | 65.8% | 96.2% | 91.9% | 65.2% | 80.3% | 103% | 77.9% |
| COc1ccc(/C=N/NC(=O)c2cccc3cc[nH]c23)cc1O | 33.2% | 19.7% | 18.6% | 39.7% | 26.6% | 31.5% | 2.92% (active) | 33% | 53.1% | 63.4% | 52.3% | 32.1% | 53.9% | 60.4% | 47.1% | 57.9% | 46.5% | 74.5% | 0.582% (active) | 38.2% |
| COc1ccc(C(=O)c2cc3c(N)c(C(=O)Nc4cccc5ccccc45)sc3nc2C)cc1 | 18.9% | -68.5% (active) | -11.3% (active) | 30.4% | 10.5% | 24.5% | -12.3% (active) | 31.8% | 23.7% | 59.3% | 37.4% | 36% | 22.5% | 36.3% | 60.5% | 30.5% | 20.9% | -7.9% (active) | 8.02% (active) | 13.8% |
| NC(=O)C1(N2CCCCC2)CCN(CCCC(=O)c2ccc(F)cc2)CC1 | 93.6% | 5.09% (active) | 23.5% | 32.3% | 23.2% | 30.2% | 4.4% (active) | 29.3% | 42.4% | 51.7% | 13.9% | 59.2% | 43.3% | 88.9% | 88.2% | 90.9% | 91.7% | 32.8% | 0.142% (active) | 26.8% |
